In PubChem BioAssay (Tox21):
Values joined by “and” are separate entries in the source; they are usually repeats but may differ in a detail not shown here. Equal entries are not always repeated. Inconclusive results are not listed. A number with no mark means an inactive call. Active and inactive are the calls of the source. Calls come from the whole dose curve.

Test: qHTS assay to identify small molecule agonists of the NFkB signaling pathway - cell viability counter screen (AID 1159515); note: nearly all actives have a fitted effect of over 55% in size
Conditions: NFkB-bla ME-180 viability, CellTiter-Glo luminescence, 5 h; series mostly up to 61 µM; activity, negative = cytotoxic: at the top concentration
Excerpt: National Center for Advancing Translational Sciences [NCATS]
NIH Chemical Genomics Center [NCGC]
U.S. Environmental Protection Agency [EPA]
National Institutes of Environmental Health Sciences [NIEHS]
National Toxicology Program [NTP]
U.S. Food and Drug Administration [FDA]
Transcription factors and their stimulated target gene expression play pivotal roles across many cellular processes including responses to environmental stimuli. Proper regulation of associated pathways is critical to maintain cell health and function. Constitutive activation of transcription factor pathways has been implicated in tumors as it may block cellular functions such as apoptosis and lead to invasion and metastasis. One important transcription factor that stimulates gene expression in response to cytokines, UV radiation, and other stimuli is nuclear factor-kappa B (NFkB). To measure activation of the NFkB pathway, the CellSensor NFkB-bla ME-180 cell line (Life Technologies, Carlsbad, CA) that stably expresses beta-lactamase reporter gene under the regulation of a NF-kB response element was used. This assay allows measurement of the NFkB pathway activity induced by compounds in a ME-180 cell line. This system quantitates NF-kB activity using a FRET-based assay system where beta-lactamase expression disrupts FRET, allowing for fluorescent measurement of activity. This cell line has been used to screen the Tox21 10K compound library and to identify compounds that induce the NFkB pathway activity. The cytotoxicity of the Tox21 compound library against the NFkB-bla ME-180 cell line was tested in parallel by measuring cell viability using the CellTiter-Glo assay in the same wells.
Tox21 Assay Protocol Summary:
NFkB-bla ME-180 cells were dispensed at 2,000 cells/6 uL of assay medium per well into black wall/clear-bottom 1536-well plates using a Multidrop Combi (ThermoFisher Scientific, Waltham, MA) dispenser. After the assay plates were incubated at 37 C and 5% CO2 for an overnight, 23 nL of compounds dissolved in DMSO, positive controls or DMSO only was transferred to the assay plate by a Pintool station (Kalypsys, San Diego, CA). The assay plates were incubated at 37 C and 5% CO2 for 5 hr. One uL of LiveBLAzer B/G FRET substrate (Life Technologies) was added using a Flying Reagent Dispenser (Aurora Discovery, San Diego, CA) and the plates were incubated at room temperature for 1.5 hr. Fluorescence intensity (405 nm excitation, 460 nm and 530 nm emissions) was measured using an Envision plate reader (PerkinElmer, Shelton, CT). For cytotoxicity, 3 ul/well of CellTiter-Glo reagent was added into the assay plates using an FRD. After 30 min incubation at room temperature, the luminescence intensity was measured using a ViewLux plate reader (PerkinElmer).
% is set by controls: 0 for no effect and ±100 for the full control effect; potency is the fitted concentration of half-maximal effect.

| Compound | activity, negative = cytotoxic | Potency |
| --- | --- | --- |
| CCC(CO)(CO)COCC(CC)(CO)CO | -6.07% | – |
| Cc1ccc(-c2cc(C(F)(F)F)nn2-c2ccc(S(N)(=O)=O)cc2)cc1 | -14.1% | – |
| CCCNC(C)C(=O)Nc1ccccc1C (stereo not given) | 11.5% | – |
| CC(C)C(=O)c1c(C(C)C)nn2ccccc12 | -1% | – |
| O=C(Cl)c1cccc(C(=O)Cl)c1 | -3.29% | – |
| CCc1cc(C(C)(C)C)c(O)c(C(C)(C)C)c1 | 8.68% | – |
| CNC1(C)C2CCC(C2)C1(C)C (stereo not given) | -20.3% | – |
| NC(N)=NC(=O)Cc1c(Cl)cccc1Cl | -5.11% | – |
| CC(C)(c1ccccc1)c1ccc(Nc2ccc(C(C)(C)c3ccccc3)cc2)cc1 | – | inactive |
| Nc1nc2ccccc2[nH]1 | – | inactive |
| Cc1cc(OCCOCC[N+](C)(C)Cc2ccccc2)ccc1C(C)(C)CC(C)(C)C | – | 38.7 µM (active) and 26.8 µM (active) |
| O=C1OC2(c3ccc(O)cc3Oc3cc(O)ccc32)c2ccccc21 | – | inactive |
| Cc1c(O)cccc1C(=O)N[C@@H](CSc1ccccc1)[C@H](O)CN1C[C@H]2CCCC[C@H]2C[C@H]1C(=O)NC(C)(C)C | – | inactive |
| O=C(Oc1ccccc1)c1ccccc1O | 3.97% | – |
| Nc1ccc(O)cc1 | 3.76% | – |
| OCC(CO)N[C@H]1C[C@](O)(CO)[C@@H](O)[C@H](O)[C@H]1O | -10.4% | – |
| CCCCOCCOC(=O)c1ccccc1C(=O)OCCOCCCC | -5.3% | – |
| COC(c1ccccc1)(c1ccccc1)[C@H](Oc1nc(C)cc(C)n1)C(=O)O | 1.26% | – |
| CCCCC/C=C/CC1CC(=O)OC1=O (stereo not given) | 13.4% | – |
| CCOc1ccccc1C(N)=O | 9.97% | – |

| Compound | activity, negative = cytotoxic | Potency |
| --- | --- | --- |
| O=C(O)c1cn(-c2ccc(F)cc2)c2cc(N3CCNCC3)c(F)cc2c1=O | -2.15% [at 28.5 µM] | – |
| C=CC(=O)OCCCCCCCC | 9.38% | – |
| CCN(CC)CCOc1ccc(/C(=C(\Cl)c2ccccc2)c2ccccc2)cc1 | – | 44.6 µM (active) and 23.9 µM (active) |
| Oc1ccc(Cl)cc1Cc1cc(Cl)ccc1O | – | inactive |
| O=S(=O)(O)c1ccc2nc(-c3ccccc3)[nH]c2c1 | – | 13.1 µM (active) |
| NCCCCCC(=O)O | -0.736% | – |
| C=CC(=O)OCCCCCCOC(=O)C=C | -6.05% | – |
| Cc1cc(C(C)(C)C)c(O)c(C(C)(C)C)c1 | -30.5% | – |
| CCCN[C@H]1CCc2nc(N)sc2C1 | 5.2% | – |
| NNCCc1ccccc1 | 0.329% | – |
| Cc1occc(=O)c1OC(=O)C(C)C | 10.3% | – |
| CCCOC(=O)c1cc(O)c(O)c(O)c1 | 8.16% | – |
| BrC1CCC(Br)C(Br)CCC(Br)C(Br)CCC1Br (stereo not given) | – | inactive |
| CC(C(O)c1ccc(O)cc1)N1CCC(Cc2ccccc2)CC1 (stereo not given) | 1.21% | – |
| COC(=O)/C=C/c1ccccc1 | 3.4% | – |
| O=C1Nc2ccccc2C1(c1ccc(O)cc1)c1ccc(O)cc1 | – | 0.174 µM (active) |
| Clc1ccc2c(c1)C(N1CCNCC1)=Nc1ccccc1O2 | – | inactive |
| c1cc(C(c2ccc(OCC3CO3)cc2)C(c2ccc(OCC3CO3)cc2)c2ccc(OCC3CO3)cc2)ccc1OCC1CO1 (stereo not given) | – | inactive |
| CCCCCC(=O)O[C@]1(C(C)=O)CC[C@H]2[C@@H]3CCC4=CC(=O)CC[C@]4(C)[C@H]3CC[C@@]21C | – | inactive |
| Oc1c(Cl)cc(Cl)c(Cl)c1Cc1c(O)c(Cl)cc(Cl)c1Cl | – | 34.6 µM (active) and 43.6 µM (active) |
